Assay results published in PubChem BioAssay (Tox21).
Records with an inconclusive call do not appear. Unmarked numbers belong to inactive results. Calls follow the shape of the full dose curve.

Assay: qHTS assay to identify small molecule agonists of the AP-1 signaling pathway (AID 1159526)
Conditions: ME-180 (cervical carcinoma) AP-1-bla reporter, beta-lactamase FRET ratio, 5 h; series mostly up to 76.8 µM; activation: at the top concentration
% is scaled to controls: 0 for no effect and ±100 for the full control effect.

Structure (SMILES) | activation
C[C@]12CC[C@H]3[C@@H](CC=C4C[C@@H](O)CC[C@@]43C)[C@@H]1CC[C@@H]2O | -1.59% [at 35.3 µM]
CCCCC(=O)Cl | 2.09%
CCCCCCI | 10.4%
CC(C)[N+](=O)[O-] | -3.51%
OC(c1ccccc1)(c1ccccc1)C1CCNCC1 | -9.04% [at 35.3 µM]
CC(Cl)(Cl)[N+](=O)[O-] | -0.0161%
C=C(C)CN(CC)c1c([N+](=O)[O-])cc(C(F)(F)F)cc1[N+](=O)[O-] | 0.897%
CN1CCN(C(=O)O[C@H]2c3nccnc3C(=O)N2c2ccc(Cl)cn2)CC1 | 7.16% [at 35.3 µM]
CCCCCCBr | 3.62%
NC(=S)C(N)=S | 3.62%
Cc1ncc2n1-c1ccc(Cl)cc1C(c1ccccc1F)=NC2 | -1.26% [at 35.3 µM]
COc1cccc(C(=O)NN(C(=O)c2cc(C)cc(C)c2)C(C)(C)C)c1C | 1.16%
O=C1c2ccccc2C(=O)c2ccccc21 | 11.5% [at 15.8 µM]
Cc1ncc(CNC(=O)N(CCCl)N=O)c(N)n1 | -0.645% [at 35.3 µM]
C[N+](C)=CCl | 0.695%
COc1cc(OC)nc(Oc2cccc(Oc3nc(OC)cc(OC)n3)c2C(=O)O)n1 | -1.63%

Structure (SMILES) | activation
CNC(=O)Oc1ccccc1C1OCCO1 | -8.73%
O=[N+]([O-])c1cccc2cccnc12 | 2.3%
Cc1cc(C)nc(Nc2ccccc2)n1 | -2.91%
OCCBr | 2.56%
O=C(Nc1ccccc1)c1ccccc1I | -2.81%
CC(C)(C)NCC(O)c1cc(Cl)c(N)c(Cl)c1 (configuration not stated) | 2.5% [at 35.3 µM]
CC(N)=S | -1.54%
O=[N+]([O-])c1ccc2c3c(cccc13)CC2 | -10.5%
CCOP(=O)(OCC)OP(=O)(OCC)OCC | 7.37%
C[C@@H]1CN(C2CCC(C#N)(c3ccc(F)cc3)CC2)CC[C@]1(C(=O)O)c1ccccc1 (some centres not stated) | 5.03% [at 35.3 µM]
ClC(Cl)C(Cl)Cl | 8.32%
CC1CCC(=O)O1 (configuration not stated) | -1.93%
CS(=O)(=O)c1cc(C(F)(F)F)ccc1C(=O)c1cnoc1C1CC1 | -2.01%
COc1cc2c(cc1OC)[C@@]13CCN4CC5=CCO[C@H]6CC(=O)N2[C@H]1[C@H]6[C@H]5C[C@H]43 | -5.76%
CNC(=O)Oc1ccc(N(C)C)c(C)c1 | 4.32%
NC(=O)O | 0.182%
